Source: PubChem BioAssay (NCI)
About 79,000 compounds went through this panel and 15% of them were active in at least one assay; those are over-represented in the sample as a whole. A number with no mark means an inactive call. The source made the active and inactive calls. Cut-off read from the data, not from the text of the source: active = growth inhibition above about 70%; inactive = the rest.

Assays:
[1] = NCI Yeast Anticancer Drug Screen. Data for the rad50 strain (AID 155);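 note: 0% = growth of vehicle-only cultures of the same strain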; conditions: S. cerevisiae rad50 strain growth inhibition, hits give high values
Method in brief: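 Compounds were tested on a yeast strain with an engineered DNA damage repair alteration; the reported value is growth inhibition normalised to vehicle treatment.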

[2] = NCI Yeast Anticancer Drug Screen. Data for the mec2-1 strain (AID 157); conditions: S. cerevisiae mec2-1 strain, hits give high values
Method in brief: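 Readout is yeast growth inhibition, normalised to vehicle-treated controls, in the mec2-1 strain exposed to compound.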

[3] = NCI Yeast Anticancer Drug Screen. Data for the sgs1 mgt1 strain (AID 161);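 note: 0% = growth of cultures given vehicle only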; conditions: S. cerevisiae sgs1 mgt1 strain, hits give high values
Method in brief: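 This yeast growth screen uses a strain with defined DNA-repair lesions; compound-treated growth is compared with vehicle-treated growth.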

[4] = NCI Yeast Anticancer Drug Screen. Data for the cln2 rad14 strain (AID 165);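 note: 0% = growth equal to vehicle treated cultures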; conditions: S. cerevisiae cln2 rad14 strain, hits give high values
Method in brief: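 Relative to vehicle controls, growth inhibition of compound-treated cln2 rad14 yeast was recorded.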

[5] = NCI Yeast Anticancer Drug Screen. Data for the bub3 strain (AID 167); conditions: S. cerevisiae bub3 mutant strain, hits give high values
Method in brief: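 Growth of a checkpoint-deficient yeast mutant is measured after compound exposure. Values represent inhibition relative to vehicle.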

[6] = NCI Yeast Anticancer Drug Screen. Data for the mlh1 rad18 strain (AID 175); conditions: S. cerevisiae mlh1 rad18 strain growth inhibition, hits give high values
Method in brief: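 Test agents were incubated with a yeast strain of defined genotype (DNA damage repair defect). Inhibition of growth was derived by comparison with vehicle-exposed cultures.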

[7] = at 5.0 µM (retest, dose inferred, filed as 0.5)
[8] = at 50.0 µM (retest, dose inferred, filed as 5.0)

SMILES | growth inhibition [1, 7] | growth inhibition [1, 8] | growth inhibition ([1]; at 50.0 µM) | growth inhibition [2, 7] [%] | growth inhibition [2, 8] | growth inhibition ([2]; at 50.0 µM) | growth inhibition [3, 7] [%] | growth inhibition [3, 8] | growth inhibition ([3]; at 50.0 µM) | growth inhibition [4, 7] [%] | growth inhibition [4, 8] | growth inhibition ([4]; at 50.0 µM) | growth inhibition [5, 7] [%] | growth inhibition [5, 8] | growth inhibition ([5]; at 50.0 µM) | growth inhibition [6, 7] [%] | growth inhibition [6, 8] | growth inhibition ([6]; at 50.0 µM)
CCNc1cc2c3c(c1)CCCN3CCC2 | 15% | 40% | -15.7% | 13 | 27% | -20.7% | 14 | 18% | -1.15% | 20 | 24% | -46.1% | 15 | 30% | -17% | 17 | 51% | -10.7%
CC(=O)Nc1cc(F)c2c(c1)Cc1ccccc1-2 | 5% | 77% (active) | -1.75% | -2 | 59% | 19.5% | -1 | 84% (active) | -16.8% | 0 | 77% (active) | 89.4% (active) | 2 | 83% (active) | 90.5% (active) | 4 | 78% (active) | -14.2%
O=c1c2ccccc2sc2c1c(N(CCO)CCO)cc1ccccc12 | 45% | 94% (active) | 97.5% (active) | 6 | 94% (active) | 95.8% (active) | 12 | 93% (active) | 97.9% (active) | -7 | 78% (active) | 96.2% (active) | -5 | 93% (active) | 96.8% (active) | 19 | 95% (active) | 97.6% (active)
Cn1cnc2[nH]c(Cl)nc(=S)c21 | -1% | 2% | 1.05% | 3 | 0% | -8.25% | -1 | 0% | -0.65% | -6 | 0% | 81.1% (active) | -1 | -4% | 11.9% | -2 | 0% | 15.6%
COc1ccc2c(C)c(N=C=S)c(=O)oc2c1 | 35% | 79% (active) | 60.2% | 13 | 78% (active) | 69% | 34 | 81% (active) | 48% | 6 | 33% | 1.75% | 29 | 87% (active) | 89% (active) | 42 | 89% (active) | 74.7% (active)
Oc1ccccc1C(c1cc2c(cc1O)OCO2)N1CCOCC1 (configuration not stated) | -23% | 99% (active) | 87.3% (active) | -28 | 100% (active) | 88.7% (active) | -51 | 99% (active) | 89.8% (active) | -12 | 99% (active) | 91% (active) | -34 | 99% (active) | 91.3% (active) | 1 | 99% (active) | 91.9% (active)
CC[N+](C)(CC)CCC[n+]1c(-c2ccccc2)c2cc(N)ccc2c2ccc(N)cc21 | 60% | 90% (active) | 94.6% (active) | 1 | 27% | 44.2% | -2 | 33% | 68.9% | -3 | 19% | 24.9% | -7 | 9% | 18.9% | 4 | 49% | 82% (active)
Clc1ccc(C2=CCN3CC=C(c4ccc(Cl)cc4)C23)cc1 | 24% | 18% | 99.8% (active) | 1 | 42% | 99.9% (active) | 32 | 46% | 100% (active) | 13 | 5% | 99.6% (active) | 17 | 41% | 99.8% (active) | 18 | 39% | 99.8% (active)
C/C(=N/NC(N)=O)c1ccc(Cl)s1 | 0% | -1% | 12.9% | 23 | -3% | 5% | -1 | 0% | -4.35% | -8 | -3% | 52.9% | -2 | -7% | 9.4% | -5 | -1% | 1.6%
Clc1ccccc1/C=C/c1ccnc2ccccc12 | 1% | 99% (active) | 97.7% (active) | 17 | 99% (active) | 97.8% (active) | 14 | 99% (active) | 97.9% (active) | -19 | 98% (active) | 96.8% (active) | -3 | 99% (active) | 97.9% (active) | -5 | 99% (active) | 98.2% (active)
Cc1c(O)c(Br)c(C)c(O)c1Br (tested in a mixture with another compound) | 0% | 85% (active) | 75.8% (active) | 21 | 69% | 49.8% | -2 | 90% (active) | 80.6% (active) | -2 | 47% | 1.05% | 1 | 77% (active) | 61.6% | 8 | 86% (active) | 62.1%
COC(=O)[C@]1(C)CCCC2(C)C3=C(CCC21)CC1(CC3)SCCS1 (some centres not stated) | 12% | 92% (active) | 85.4% (active) | 41 | 94% (active) | 91.3% (active) | 29 | 93% (active) | 87.6% (active) | 46 | 96% (active) | 86.4% (active) | 56 | 95% (active) | 86.5% (active) | 18 | 95% (active) | 85.7% (active)
CCOC(=O)CC(=O)/C=C/c1ccncc1 | 1% | 5% | -19.2% | -2 | 0% | -8.45% | -10 | -6% | -5.25% | 3 | 1% | 68.7% | 5 | 4% | -9.3% | 1 | 3% | 0.7%
COc1cccc(C=Nc2ccc(I)cc2)c1O.COc1cccc(C=Nc2ccc(I)cc2)c1O.[Co] | 15% | 56% | 29.4% | 11 | 25% | 11.7% | 12 | 31% | 30.2% | 10 | 19% | 21% | 10 | 9% | 52.1% | 13 | 37% | 19.2%
Cc1ccc(-[n+]2cc([O-])on2)cc1 | -11% | 15% | 27.4% | -10 | -8% | 28.9% | -6 | 0% | -5.5% | -3 | -3% | 64.2% | 10 | 2% | 15.6% | -7 | 22% | 28.4%
COc1ccc(C2COc3cc(O)c(O)cc3C2)cc1OC (configuration not stated) | -10% | 60% | 61.4% | 14 | 81% (active) | 72.2% (active) | 7 | 69% | 43.3% | -6 | 2% | 51.5% | -14 | 60% | 29.6% | 1 | 90% (active) | 88% (active)
COc1cc(NCC(C)(O)CN2CCC(C)CC2C)c2ncccc2c1 (configuration not stated) | 14% | 57% | 83.2% (active) | 14 | 47% | 50.1% | 20 | 61% | 77% (active) | 13 | 52% | 79.4% (active) | 7 | 54% | 80.7% (active) | 0 | 58% | 83.7% (active)
COc1ccc(CSC(=S)Nc2cc(C)c(C)cc2[N+](=O)[O-])cc1 | 9% | 93% (active) | 95.8% (active) | 6 | 95% (active) | 97.8% (active) | 46 | 96% (active) | 97.5% (active) | -11 | 90% (active) | 93% (active) | 4 | 96% (active) | 97% (active) | 60 | 95% (active) | 98% (active)
O=C(CSc1nnc(Cc2ccccc2)o1)Nc1ccc(Cl)cc1[N+](=O)[O-] | 1% | 56% | 83% (active) | -13 | 57% | 50.3% | 4 | 49% | 76.5% (active) | 10 | 51% | 21.8% | -10 | 64% | 15.1% | 4 | 53% | 83.8% (active)
O=C1C2C3C=CC(C3)C2C(=O)C2C3C=CC(C3)C12 (configuration not stated) | 70% (active) | 96% (active) | 98.6% (active) | 58 | 98% (active) | 99.3% (active) | 65 | 99% (active) | 99% (active) | 23 | 95% (active) | 88% (active) | 53 | 96% (active) | 98.9% (active) | 60 | 98% (active) | 99.2% (active)
CCOC(=O)N/N=C/c1ccc(N(C)CCC#N)cc1 | 7% | 6% | -12% | -3 | 12% | -26.9% | -4 | 4% | 55.2% | 37 | 17% | 5.5% | 22 | 15% | 1.1% | 14 | 24% | -3.6%
CCc1cccc(C)c1N1C(=O)C(=O)C(c2nc3ccccc3o2)/C(=N\NS(=O)(=O)c2ccc(C)cc2)C1=O (configuration not stated) | 7% | 0% | -6.6% | 15 | 34% | 14.2% | 6 | 2% | 4.4% | 8 | -2% | 36% | 8 | 14% | 6.6% | 5 | 15% | 0.25%
CCOC(=O)Nc1cc2c(cn1)[nH]c1ccccc12 | -3% | 46% | -0.8% | 7 | 72% (active) | -12.2% | -1 | 52% | 8.35% | 1 | 25% | -0.4% | 2 | 38% | 3.25% | 5 | 86% (active) | 5.3%
Cn1c(=NCCc2ccccc2)oc2ccc(Cl)cc21 | -6% | 17% | 6.15% | -7 | 9% | 1.7% | -7 | 29% | 30.3% | -4 | 16% | 73% (active) | 4 | 33% | 18.6% | -3 | 25% | 18.6%
